Only a selection was taken, and hits are over-represented in it overall.
KDM5B inhibitor = inhibitors of human KDM5B histone demethylase | Q9UGL1 | KDM5B demethylase, FDH-coupled NADH fluorescence (FDH is formaldehyde dehydrogenase) | Potency, µM (series often up to 57.7 µM), actives largely listed as inhibitors | 220,000 compounds, 2.6% hits | AID 1347165; active = well fitted inhibition curve with a large enough effect; also: nearly all actives have a fitted effect of over 70% in size
Target sequence (Q9UGL1 whole entry, looked up): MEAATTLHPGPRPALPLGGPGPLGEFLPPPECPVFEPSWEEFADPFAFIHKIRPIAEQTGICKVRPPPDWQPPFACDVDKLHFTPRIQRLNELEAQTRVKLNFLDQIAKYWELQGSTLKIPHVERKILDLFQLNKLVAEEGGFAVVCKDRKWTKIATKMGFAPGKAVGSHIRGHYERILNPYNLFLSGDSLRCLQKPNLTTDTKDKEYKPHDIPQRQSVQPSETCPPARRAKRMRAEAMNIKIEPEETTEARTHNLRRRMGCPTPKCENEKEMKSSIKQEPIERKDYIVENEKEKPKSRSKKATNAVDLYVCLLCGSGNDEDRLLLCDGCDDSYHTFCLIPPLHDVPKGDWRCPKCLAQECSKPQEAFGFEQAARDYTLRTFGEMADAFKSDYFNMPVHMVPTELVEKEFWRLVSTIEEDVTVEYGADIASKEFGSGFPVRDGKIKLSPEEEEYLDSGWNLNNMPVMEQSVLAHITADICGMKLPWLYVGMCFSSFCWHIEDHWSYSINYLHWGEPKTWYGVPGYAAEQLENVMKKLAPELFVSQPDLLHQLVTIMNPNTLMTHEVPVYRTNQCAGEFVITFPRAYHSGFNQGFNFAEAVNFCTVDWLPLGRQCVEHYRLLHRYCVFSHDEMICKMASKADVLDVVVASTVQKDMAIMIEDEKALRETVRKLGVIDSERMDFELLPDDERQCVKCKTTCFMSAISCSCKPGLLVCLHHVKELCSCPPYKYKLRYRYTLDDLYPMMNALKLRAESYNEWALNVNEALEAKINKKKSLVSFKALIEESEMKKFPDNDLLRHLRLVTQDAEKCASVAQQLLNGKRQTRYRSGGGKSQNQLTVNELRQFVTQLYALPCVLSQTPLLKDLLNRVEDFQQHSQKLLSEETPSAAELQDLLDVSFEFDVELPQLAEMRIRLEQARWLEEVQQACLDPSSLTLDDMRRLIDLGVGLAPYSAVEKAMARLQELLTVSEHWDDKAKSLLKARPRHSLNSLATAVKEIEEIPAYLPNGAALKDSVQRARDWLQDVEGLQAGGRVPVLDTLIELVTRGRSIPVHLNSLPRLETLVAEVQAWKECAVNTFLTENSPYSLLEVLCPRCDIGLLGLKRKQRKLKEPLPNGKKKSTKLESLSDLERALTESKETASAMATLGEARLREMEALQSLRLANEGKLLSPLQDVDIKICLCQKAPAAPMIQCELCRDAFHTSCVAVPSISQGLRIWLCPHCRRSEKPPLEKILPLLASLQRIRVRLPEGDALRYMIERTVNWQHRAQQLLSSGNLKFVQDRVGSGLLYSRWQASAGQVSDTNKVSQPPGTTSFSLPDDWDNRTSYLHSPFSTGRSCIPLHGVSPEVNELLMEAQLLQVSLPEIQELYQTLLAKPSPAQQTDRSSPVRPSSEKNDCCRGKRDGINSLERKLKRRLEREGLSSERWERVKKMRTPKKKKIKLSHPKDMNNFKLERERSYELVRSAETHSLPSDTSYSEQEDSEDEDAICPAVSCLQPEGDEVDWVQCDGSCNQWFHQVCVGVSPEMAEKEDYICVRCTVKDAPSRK
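qHTS format, multiple compound concentrations. Buffer 50 mM HEPES pH 7.5/0.01% Tween-20; 200 nM KDM5BΔAP final; 10 min compound preincubation; substrate-mix levels 12.5 µM peptide, 25 µM α-KG, 0.25 mM NAD⁺; 30 min RT; ΔRFU.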
Numbers stand for hits; 0 = inactive.

SMILES | KDM5B inhibitor
CC(=O)c1c(C)[nH]c(C(=O)C(C)Sc2ccc3c(c2)OCCCO3)c1C (stereo not given) | 0
Cc1nn(-c2ccccc2)c(C)c1CCC(=O)N1CCN(S(=O)(=O)c2ccccc2C#N)CC1 | 0
O=C(CC(F)(F)F)N1CCC(N2C(=O)C3(CCCC3)C2c2ccccc2)CC1 (stereo not given) | 0
COc1cccc(NC(=O)Cc2ccc(NC(=O)N3CCCCc4ccccc43)cc2)c1 | 0
O=C(c1nc(-c2cc(Cl)cc(Cl)c2)c2ccccn12)N1CCOCC1 | 28.2µM
O=c1c2ccccc2nc(-c2ccccc2)n1CCOc1ccccc1 | 0
CCc1nnc(NC(=O)c2cc(-c3ccccc3)nc3ccccc23)s1 | 0
O/N=C/c1cccc(Oc2ccccc2)c1 | 0
Cc1ccc2c(CSc3nc(N)cc(N)n3)cc(=O)oc2c1C | 0
COc1ccc(C2Cn3nnc(-c4nc(-c5cccc(F)c5)no4)c3CO2)cc1 (stereo not given) | 0
CC(=O)c1c(C)[nH]c(C(=O)C(C)Oc2ccc(F)c(F)c2)c1C (stereo not given) | 0
NC(=S)N/N=C/C1=C(c2ccccc2)C2C=CC1C2 (stereo not given) | 0
COc1ccccc1C(=O)Oc1ccc(F)cc1C(=O)/C=C/c1ccccc1Cl | 0
Cc1ccc(NC(=O)C2=Cc3sc4c(c3CS2)CCCC4)cc1C | 0
Cc1ccc(-c2nc(C3CC(=O)N(c4ccc(F)c(Cl)c4)C3)no2)cc1 (stereo not given) | 0
COc1nccnc1NC1CCN(C(=O)c2n[nH]c3c2CCCC3)CC1 | 31.6µM
CCCN(CCC)C(=O)c1cc2sc3ccccc3c2s1 | 0
CCc1nc2cc(N3CCCC(C(=O)NCc4ccccn4)C3)cnc2nc1CC (stereo not given) | 0
O=C(CCn1c(=O)c2cccn2c2cccnc21)N1CCN(c2ccc(F)cc2)CC1 | 0
COc1ccc(C(=O)N2CCCN(c3cc(-c4ccc(C)c(C)c4)[nH]n3)CC2)cc1OC | 0
O=C(NCc1ccccn1)C(=O)N1CCN(C(=O)c2cc3ccccc3[nH]2)CC1 | 0
COc1nccnc1NC1CCN(C(=O)Cc2cccs2)CC1 | 32µM
CCC(C)C(=O)NCCc1ccccn1 (stereo not given) | 0
Cc1c(-c2ccc(Cl)cc2)c(=O)oc2ccc(OS(=O)(=O)c3ccccc3)cc12 | 0
O=C(c1ccc(C(F)(F)F)cc1)N1CCC(N2CC3CC(C2)[C@H]2CCCC(=O)N2C3)CC1 (stereo not given in full) | 0
SMILES | KDM5B inhibitor
CN(C)C(CNC(=O)CCc1ncc(-c2ccccc2)o1)c1ccco1 (stereo not given) | 0
CCC(Oc1cccc(Cl)c1)C(=O)O (stereo not given) | 0
COc1ccc(CN[C@H]2[C@H](O)[C@H](O)C[C@@H]2c2ccc(N3CCOCC3)nc2)cn1 | 32µM
CCOc1ccc(-c2cc(C(=O)NCCc3ccccn3)[nH]n2)cc1 | 0
FC(F)(F)c1ccc(N2C3CCC2CN(Cc2ccc(-c4ccccc4)cc2)C3)cc1 | 0
COc1ccc(CNc2nc(-c3ccco3)nn2S(=O)(=O)c2ccc(C)cc2)cc1OC | 0
CCc1cccc(C)c1NC(=O)Cc1c[nH]c2ccccc12 | 0
COc1ccccc1-c1cnc(N)nc1-c1ccc(OCc2ccc(F)cc2)cc1O | 0
COCCN1CC(CO)C2(CCN(Cc3sccc3C)CC2)C1 (stereo not given) | 0
Cc1noc(C)c1-c1cnc2[nH]cc(CC(N)=O)c2c1 | 32µM
O=C(NCCc1csc(-c2ccncc2)n1)C1CNCCO1 (stereo not given) | 28.2µM
COCCCNC(=O)c1cn2ccnc(-c3ccc(OC)cc3)c2n1 | 25.1µM
COc1ccccc1SC(C)C(=O)NC(C)(C)C (stereo not given) | 0
CNC(=O)c1ccc(NS(=O)(=O)c2ccc(NC(C)=O)cc2)cc1 | 0
COc1cccc(-c2nc(-c3ccc(F)cc3)cs2)c1 | 0
O=C(c1ccc(Cl)cc1)N1CCC(C(=O)N2CCN(c3ncccn3)CC2)CC1 | 0
O=C(CC[C@H]1NC(=O)c2ccccc2NC1=O)Nc1n[nH]c(CCc2ccccc2)n1 | 0
CCOC(=O)N1CCN(Cc2nc3cc(NC(=O)COc4ccccc4C)ccc3n2C)CC1 | 0
COCc1cc(C[C@@H]2CC[C@H](O)[C@@H](CNC(=O)c3ccccc3)O2)no1 | 0
COc1ccc(CNC(=O)c2nn(Cc3ccccc3)c(=O)c3ccccc23)cc1 | 0
Cc1ccc2[nH]c(CN3CC[C@H]4NCCC[C@]4(CO)C3)cc(=O)c2c1 | 13µM
O=C(Cc1cn2ccsc2n1)N1CCCn2nc(C(O)C3CC3)cc2C1 (stereo not given) | 0
C=CCn1cc2c3c(cccc31)[C@H](CC(C)C)N[C@H](C(=O)N1CCN(C)CC1)C2 | 22.4µM
O=C(N[C@@H]1CN(c2ncccn2)C[C@H]1CO)c1ccoc1 | 13µM
O=C(Cn1nc(C(=O)O)c2ccccc2c1=O)Nc1ccc(F)c(Cl)c1 | 0

Bioassay records deposited in PubChem BioAssay by National Center for Advancing Translational Sciences (NCATS).
